In PubChem BioAssay (NCATS) one finds outcome data, which are given here for 30 compounds.

Records with an inconclusive call do not appear. The source made the active and inactive calls. Calls follow the shape of the dose curve; as a rule, active = well fitted inhibition curve with a large enough effect; inconclusive = small, poorly fitted or top-dose-only effect; inactive = no such curve, though single readings can be large or run the other way.

The nature of this experiment: Primary qHTS for inhibitors of La Crosse Virus (LACV) - induced cell death in SH-SY5Y cells (AID 1508616).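 Also: top concentration of the series differs between compounds; higher means more rescue of cells from virus-induced death.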 To be noted: SH-SY5Y LACV cytopathicity rescue, ATP luminescence, 6 d; series mostly up to 4.29 µM. In a few lines:
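Rescue of virus-induced death was read as ATPLite luminescence after 6 days at 37C, scaled between DMSO wells with LACV and without virus. Cells were SH-SY5Y, 6000/well, infected at 0.01 MOI after compound addition.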
Background: In qHTS, concentration-response curves come from the screen itself.
Regarding `O=C1OC2(c3ccccc31)c1cc(Br)c(O)c(Br)c1Oc1c2cc(Br)c(O)c1Br`, the outcome was inactive.
Consider `CCCCCN=C(N)N/N=C/c1c[nH]c2ccc(OC)cc12`, for which the compound was called inactive.
In the case of `CC[C@H](c1ccc(O)cc1)[C@@H](CC)c1ccc(O)cc1`, the compound was called inactive.
Next, `C#C[C@]1(O)CC[C@H]2[C@@H]3CCC4=Cc5oncc5C[C@]4(C)[C@H]3CC[C@@]21C`: “inactive”.
Consider `CC(=O)Nc1ccc(S(=O)(=O)Nc2ccc([N+](=O)[O-])cc2)cc1`, for which the result was inactive.
With `CC1=C(C(=O)O)N2C(=O)[C@@H](NC(=O)[C@H](N)c3ccccc3)[C@H]2SC1` the entry was “inactive”; with `NCCNc1cccc2ccccc12`, “inactive”.
As for `CC(=O)Nc1ncc([N+](=O)[O-])s1`, the result was inactive.
In the case of `CCN(CC)CCOc1ccccc1C(=O)CCc1ccccc1`, the outcome was inactive.
Regarding `CCCN(CCc1cccs1)[C@H]1CCc2c(O)cccc2C1`, the result was inactive.
Regarding `CC(=O)O[C@]1(C(C)=O)CC[C@H]2[C@@H]3C=C(Cl)C4=CC(=O)CC[C@]4(C)[C@H]3CC[C@@]21C`, the outcome was inactive.
Take `NC(N)=NN=C(/C=C/c1ccc([N+](=O)[O-])o1)/C=C/c1ccc([N+](=O)[O-])o1`: the compound was called inactive.
Next, `COc1cc(N)c(Cl)cc1C(=O)NC1CCN(Cc2ccccc2)CC1`: “inactive”; `N#C/C(=C1\SCC(c2ccccc2Cl)S1)n1ccnc1` (stereo not given): “inactive”.
For the compound `NC(=O)c1ccccc1O`, the compound was classed as inactive.
On to `O=C1C(CCS(=O)c2ccccc2)C(=O)N(c2ccccc2)N1c1ccccc1` (stereo not given), for which the call was inactive.
Consider `Cc1c(-c2ccccc2)oc2c(C(=O)OCCN3CCCCC3)cccc2c1=O`, for which the result was inactive.
`CCCCC(CC)COC(=O)/C=C/c1ccc(OC)cc1` (stereo not given): the compound was called inactive.
For `CCC(Cc1c(I)cc(I)c(N)c1I)C(=O)O` (stereo not given), the result was inactive.
As for `O=C(Nc1ccc([N+](=O)[O-])cc1)Nc1ccc([N+](=O)[O-])cc1`, the result was inactive.
For `CN1CCN(C2=Nc3cc(F)ccc3Cc3ccccc32)CC1`, the result was inactive.
As to `O=C1c2cccc3c2[C@H](CCC3)CN1[C@@H]1CN2CCC1CC2`, the result was inactive.
As for `OCc1ccccn1`, the call was inactive.
For `CC(=O)OCC(=O)[C@H]1CC[C@H]2[C@@H]3CCC4=CC(=O)CC[C@]4(C)[C@H]3CC[C@]12C`, the call was inactive.
On to `C=C[C@H]1CN2CC[C@H]1C[C@@H]2[C@@H](O)c1ccnc2ccc(OC)cc12`, for which the compound was called inactive.
As for `O=C(Nc1ncc([N+](=O)[O-])s1)c1cccs1`, the result was inactive.
`CCc1oc2ccccc2c1C(=O)c1cc(I)c(O)c(I)c1`: the compound was classed as inactive.
For the compound `C#C[C@]1(OC(C)=O)CC[C@H]2[C@@H]3CCC4=C/C(=N/O)CC[C@@H]4[C@H]3CC[C@@]21CC`, the outcome was inactive.
With `CN(Cc1ccc(C(C)(C)C)cc1)Cc1cccc2ccccc12`, the outcome was inactive.
In the case of `NS(=O)(=O)c1cc2c(cc1Cl)NC(CC1CCCC1)NS2(=O)=O` (stereo not given), the outcome was inactive.
